Measurements published in PubChem BioAssay (Tox21).
“And” between values parts separate entries of the source, which are not always exact repeats. Equal values may be shown once. Inconclusive results are not listed. The source made the active and inactive calls. Calls follow the shape of the dose curve; as a rule, active = well fitted cell-killing curve with a large enough effect in the repeat runs; inconclusive = weak or mixed curves, or effect the other way; inactive = flat fitted curve, though single readings scatter.

Experiment: cAMP Responsive Elements (CRE) small molecule antagonists, cell-based qHTS assay: qHTS cell viability counter screen (AID 2060913); also: nearly all actives have a fitted effect of over 40% in size
Conditions: CRE-bla HEK293T viability, CellTiter-Glo luminescence, 5 h; series mostly up to 92.4 µM; viability change, negative = cytotoxic: at the top concentration
Summary of the method: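 CRE-bla HEK293T cells (2,000/well, 18 h) given compound plus NKH477 0.25 uM final for 3 h at 37C; viability counter-screen by CellTiter-Glo luminescence in same wells after 30 min.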
% is scaled to controls: 0 for no effect and ±100 for the full control effect; potency is read from the fitted curve at half-maximal effect.

SMILES	Potency	viability change, negative = cytotoxic
O=C(Nc1ccc(Cl)cc1)Nc1ccc(Cl)c(C(F)(F)F)c1	26.6 µM (active)	
CCC(C)(C)c1ccc(CC(C)CN2C[C@@H](C)O[C@@H](C)C2)cc1 (stereo not given in full)		1.32% [at 42.5 µM] (inactive)
O=C(NO)c1ccccc1		-2.16% (inactive)
OC1CCCCCCCCCCC1	inactive	
CC(C)c1nc(CN(C)C(=O)N[C@H](C(=O)N[C@@H](Cc2ccccc2)C[C@H](O)[C@H](Cc2ccccc2)NC(=O)OCc2cncs2)C(C)C)cs1		-2.26% [at 42.5 µM] (inactive)
CCN(CC)CCCC(C)Nc1ccnc2cc(Cl)ccc12 (stereo not given)		4.94% [at 8.39 µM] (inactive) and -2.8% [at 18.9 µM] (inactive)
CC(C)(C)c1ccc(C(=O)CCCN2CCC(OC(c3ccccc3)c3ccccc3)CC2)cc1		-12.1% [at 42.5 µM] (inactive)
N#C[C@@H]1CC(F)(F)CN1C(=O)CNC1CC2CCC(C1)N2c1ncccn1 (stereo not given in full)		2.69% (inactive)
CN(C/C=C/C#CC(C)(C)C)Cc1cccc2ccccc12		-5.7% [at 42.5 µM] (inactive)
Cc1ccccc1N1C(=O)c2cc(S(N)(=O)=O)c(Cl)cc2NC1C (stereo not given)		6.36% [at 42.5 µM] (inactive)
Nc1ccc([N+](=O)[O-])cc1O		16.8% (inactive)
CC(N)=O		-0.841% [at 240 µM] (inactive)
O=C(/C=C/c1ccc([N+](=O)[O-])cc1)c1ccccc1		3.55% (inactive)
COc1ccc([N+](=O)[O-])cc1N	inactive	
CCCCCC/C=C\CCCCCCCC(=O)O		0.644% (inactive)
CC(C)(C)c1nnc(NS(=O)(=O)c2ccccc2)s1		0.547% [at 42.5 µM] (inactive)
O=C1CCC(C2CCCCC2)CC1		0.429% (inactive)
Oc1ccc2c(c1)CCC2		-1.52% (inactive)
Cc1ccc(S(=O)(=O)NC(=O)NC2CCCCC2)cc1		6.22% [at 42.5 µM] (inactive)
Nc1ccc(C(=O)Oc2ccccc2)c(O)c1		-4.47% [at 42.5 µM] (inactive)
